# Pol kappa inh – inhibitors of human DNA polymerase kappa | Q9UBT6 | purified Pol kappa, fluorescent DNA synthesis assay, 10 min | Potency, µM (top dose mostly 107 µM), inactives show top-dose activity, negative = inhibition, hits mostly inhibitors | AID 588579 | hit rate 0.53% among 400,000; also: potency is read from the fitted curve at half-maximal effect; % is scaled to controls: 0 for no effect and ±100 for the full control effect
#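 10 nM Pol kappa was preincubated with compounds for 15 min at room temperature. Reaction started with 50 nM (final) substrate. Fluorescence read kinetically at 0 and 10 min.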
# Pol eta inh – inhibitors of human DNA polymerase eta | Q9Y253 | recombinant Pol eta, fluorescent DNA replication assay | Potency, µM (top dose mostly 114 µM), inactives show at the top dose activity change, negative = inhibition, usual class: inhibitors | hit rate 1.2% among 390,000; also: potency is read from the fitted curve at half-maximal effect; % is scaled to controls: 0 for no effect and ±100 for the full control effect
#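 Pol eta at 10 nM preincubated with compounds 15 min at room temperature; reaction started with fluorescent substrate (50 nM final) and read kinetically at 0 and 10 min.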
# 12-LOX inh – blocks human arachidonate 12S-lipoxygenase | hit rate 1.1% among 580,000 | Potency, µM (highest dose often 108 µM), without a hit: at the top dose activity change, negative = inhibition, usual class: inhibitors | purified 12hLO, xylenol orange hydroperoxide absorbance | P18054; also: potency is read from the fitted curve at half-maximal effect; % is scaled to controls: 0 for no effect and ±100 for the full control effect
#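 Purified human 12hLO (150 nM final) in 25 mM Hepes, 0.01% Triton X-100, pH 7.0 was preincubated 15 min at room temperature with compound. Then 40 uM arachidonic acid was added, 30 min. Hydroperoxide was read by Fe-XO absorbance ratio 573/405 nm.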
# PI5P4K alpha inh – inhibitors of human PI5P4K alpha | P48426 | PI5P4Kalpha enzyme, ADP-Glo luminescence, 60 min; active compounds read low | max response, % | hit rate 1.2% among 330,000 | AID 652105; active = max response of -50% or lower; inconclusive = between -30% and -50%; inactive = -30% or higher; also: value at the top dose of about 77 µM; % is scaled to controls: 0 for no effect and ±100 for the full control effect
#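 Controls without substrate or without enzyme flank wells where PI5P4Kalpha converts substrate using 5 microM ATP (final). Incubation lasts 60 minutes at room temperature; ADP formed is read by ADP-Glo luminescence.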
# Pol beta inh – blocks human DNA polymerase beta activity | P06746 | Pol beta primer extension/strand displacement, fluorescence kinetic | Potency, µM (series often up to 114 µM), for inactives: at the top dose activity change, negative = inhibition, most hits filed as inhibitors | hit rate 1.3% among 340,000 | AID 485314; also: potency is read from the fitted curve at half-maximal effect; % is scaled to controls: 0 for no effect and ±100 for the full control effect
#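 Pol beta (10 nM) was preincubated with compound for 15 min at room temperature. The reaction was then started with 50 nM substrate and read immediately and after a further 10 min at room temperature.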
# POLI inh – inhibitors of human DNA polymerase iota; Pol iota fluorescent replication assay, 10 min; Potency, µM (series often up to 115 µM), inactives show top-dose activity, negative = inhibition, actives largely listed as inhibitors; hit rate 1% among 390,000; AID 588590; also: potency is read from the fitted curve at half-maximal effect
# Target sequence (Q9UNA4 whole entry, looked up): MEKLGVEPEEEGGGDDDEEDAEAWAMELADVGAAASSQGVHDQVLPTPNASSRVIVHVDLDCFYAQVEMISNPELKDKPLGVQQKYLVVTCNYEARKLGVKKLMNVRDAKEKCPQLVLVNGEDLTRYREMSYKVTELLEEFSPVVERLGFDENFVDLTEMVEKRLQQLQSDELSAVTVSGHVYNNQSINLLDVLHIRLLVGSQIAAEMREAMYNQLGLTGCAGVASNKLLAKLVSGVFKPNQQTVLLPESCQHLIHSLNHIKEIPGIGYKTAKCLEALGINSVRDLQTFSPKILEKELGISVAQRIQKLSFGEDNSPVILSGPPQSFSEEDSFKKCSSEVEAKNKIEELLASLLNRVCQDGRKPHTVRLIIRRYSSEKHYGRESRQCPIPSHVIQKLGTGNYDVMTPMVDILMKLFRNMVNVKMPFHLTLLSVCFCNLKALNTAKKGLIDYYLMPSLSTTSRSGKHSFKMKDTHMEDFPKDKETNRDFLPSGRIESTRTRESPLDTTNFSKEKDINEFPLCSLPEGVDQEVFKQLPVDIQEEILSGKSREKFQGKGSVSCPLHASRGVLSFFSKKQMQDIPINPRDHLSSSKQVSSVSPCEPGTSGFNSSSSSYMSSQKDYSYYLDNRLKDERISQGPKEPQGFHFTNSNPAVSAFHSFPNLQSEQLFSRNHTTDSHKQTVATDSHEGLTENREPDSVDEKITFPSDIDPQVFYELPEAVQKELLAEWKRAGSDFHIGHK
#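 Pol iota at 10 nM preincubated 15 min with compounds at room temperature; reaction started with fluorescent substrate, 50 nM final. Fluorescence read kinetically at 0 and 10 min; buffer-only wells as negative control.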
# Numbers without * were called inactive; i = inactive; ? = inconclusive; nt = no result given; ! = a repeat was not active; [ ] = remark or other dose. In the library only some 2.9% were active in any assay of this set; here they are far more common. Unless noted, calls follow the shape of the dose curve; as a rule, active = well fitted inhibition curve with a large enough effect; inconclusive = small, poorly fitted or top-dose-only effect, or another doubt; inactive = no such curve, though single readings can be large or run the other way.
SMILES,Pol kappa inh,Pol eta inh,12-LOX inh,PI5P4K alpha inh,Pol beta inh,POLI inh
COc1ccc(N2CCN(CC(O)COc3c(OC)cccc3OC)CC2)cc1 (centres undefined),0%,-15%,40µM*!,0,7%,-14%
COc1ccccc1OCCOc1ccc(/C=C2/C(=N)N3OC(C)=CC3=NC2=O)cc1OC,-18%,4µM*,2%,-7,4%,4%
COc1ccc(S(=O)(=O)N2CCOCC2)cc1NC(=O)COC(=O)c1ccc([N+](=O)[O-])s1,-24%,?,nt,19,nt,89µM*
N#Cc1c(N)n[nH]c1CCCNC(=O)c1cc(-c2ccco2)nc2ccccc12,nt,nt,20µM*,nt,nt,nt
CCn1nnc(NC(=O)CSc2ccc(Cl)cc2)n1,79µM*,50µM*,?,nt,25µM*,25µM*
CC(C)CNC(=O)NC(=O)CSc1nc2ccccc2c(=O)n1-c1ccccc1F,nt,nt,-10%,nt,nt,nt
CC(=O)Nc1ccc(-c2ccc(NC(C)=O)c(O)c2)cc1O,?,35µM*,15%,?,?,?
Cc1cccc(-c2nc(SCC(=O)Nc3cccc(C(F)(F)F)c3)n3[nH]c(=O)cc3n2)c1,-26%,-19%,-16%,nt,40µM*,?
COc1ccc(C2=Nn3c(nnc3-c3ccco3)SC2)cc1,5%,-8%,2%,0,-1%,-4%
COc1ccc(Nc2ccc3cc(S(=O)(=O)N4CCCC4)ccc3n2)cc1Cl,-13%,-14%,-14%,nt,?,4%
COC(=O)c1ccc(COc2ccccc2/C=N/Nc2cccc(C(=O)O)c2)cc1,?,79µM*,?,-17,-3%,?
Cc1ccc2c(c1)c1c(c(=O)n(-c3cccc(Cl)c3)c(=O)n1CC(=O)c1ccc(Cl)cc1)n2C,1%,-14%,-3%,nt,17%,79µM*
CCCN1Cc2cccc(C(=O)Nc3cc(OC)cc(OC)c3)c2C1=O,-13%,-1%,9%,nt,7%,-28%[58.9 µM]
CCCNC(=S)Nc1cccc(C)c1,nt,nt,-19%,nt,nt,nt
COc1cc(/C=C/C(=O)c2c(O)ccc3c(C)cc(=O)oc23)ccc1O,-6%,?,-8%,6,21%,13µM*
Cc1ccc(C(=O)NCC(=O)OCc2nnc(-c3ccc([N+](=O)[O-])cc3)o2)s1,-6%,?,224%,-62*,nt,?
CCCCCCCCCCCCCCC(O)C[N+](C)(CCO)CCO (centres undefined),-9%,-19%,?,-72*,nt,10%
N#Cc1ccc(COC(=O)C2(c3ccccc3)CCCC2)cc1,nt,nt,-1%,nt,nt,nt
O=C(NC(=S)NNC(=O)c1ccccc1[N+](=O)[O-])c1ccc(Br)cc1,0%,-18%,3.5µM*,?,7%,21%
CCC(=O)Nc1ccc(NC(=S)NC(=O)/C=C/c2ccccc2)cc1,-27%,?,8%,-6,10µM*,?
Oc1ccc(Br)cc1/C=N/n1c(COc2ccccc2)n[nH]c1=S,-10%,-11%,8.9µM*,-3,-2%,-22%
Cc1csc(NC(=O)CSc2nsc(SCC(=O)Nc3nc(C)cs3)c2C#N)n1,-19%,-4%,?,nt,27%,-1%
O=C(NC(=S)Nc1ccc2c(c1)OCO2)c1ccccc1,-2%,-19%,73%,-7,-7%,-1%
COc1ccc(N=Cc2ccccc2O)cc1,-7%,-7%,?,0,nt,-17%
CC(C)N1C[C@@H]2C[C@H]1C(=O)N(Cc1ccccc1)c1ccccc1O2,nt,nt,220%[176 µM],nt,nt,nt
SMILES,Pol kappa inh,Pol eta inh,12-LOX inh,PI5P4K alpha inh,Pol beta inh,POLI inh
Cc1noc(C)c1-c1nccc(NCCN2CCOCC2)n1,-1%[60.1 µM],nt,32µM*,nt,nt,nt
O=C1Nc2cc(C(=O)NCCN3CCCCCC3)ccc2S/C1=C/c1ccccc1F,nt,-18%,28µM*,?,nt,nt
COc1cccc(-c2cnc3c(NC=O)cc(-c4ccc(OC)cc4OC)cn23)c1,nt,nt,-1%,-4,nt,nt
CCC1(c2ccccc2)NC(=O)N(CC(=O)N2CCN(S(=O)(=O)c3ccccc3)CC2)C1=O (centres undefined),1%,-15%,-1%,-65*,-2%,-9%
CCc1nn2c(N)c(/C=C3\C=Nc4ccccc43)c(=O)nc2s1,-21%,3%,127%,0,-3%,20%
CC1CCN(c2ccccc2NC(=S)NC(=O)C(C)(C)C)CC1,-8%,-16%,40µM*,17,1%,29%
Cc1cc(C(=O)CSc2n[nH]c(C(C)C)n2)c(C)n1C,nt,nt,-28%,nt,nt,nt
Cc1ccn2c(=S)[nH]nc2c1,nt,-4%,-19%,-78*,nt,nt
O=c1c2cc(N3CCOCC3)ccc2[nH]c(=S)n1Cc1ccco1,79µM*,89µM*,-27%,nt,?,10µM*
S=C(Nc1ccc(N2CCOCC2)cc1)Nc1ccc2nc(-c3ccco3)c(-c3ccco3)nc2c1,?,?,-4%,-78*,2%,2µM*
CN1C(=O)/C(=N\OC(=O)c2cccc3ccccc23)c2ccccc21,-6%,1%,6%,nt,46%,32µM*
CC(C)[C@H](NC(=O)CCn1ccc2ccc(F)cc21)C(=O)O,nt,nt,74%,nt,nt,nt
Fc1ccc(OCc2nnc(-c3ccc(Cl)cc3)o2)cc1,nt,nt,-25%,nt,nt,nt
CN(C)S(=O)(=O)c1ccc(NC(=O)Cc2ccc(S(=O)(=O)N3CCOCC3)s2)cc1,?,56µM*,-12%,?,?,?
COc1ccc(C(=O)N/N=C\C(C)=C\c2ccccc2)cc1OC,-42%,5%,i,7,nt,-26%[58.9 µM]
Cc1ccc(NC(=O)CSc2nnc3[nH]c(=O)cc(-c4ccccc4)n23)cc1Cl,-3%[60.1 µM],-7%,3%,nt,40µM*,0%
COc1ccc(NS(=O)(=O)c2ccc(C)c(C(=O)O)c2)cc1,-10%,79µM*,-25%,nt,45µM*,?
CC(=O)c1ccc(NC(=O)CN2CCN(CC(=O)Nc3ccc(C(C)=O)cc3)CC2)cc1,-17%,-1%,-4%,3,8%,-9%
CCc1noc(-c2cccn3c(CNC(=O)c4ccc5ccccc5n4)nnc23)n1,nt,nt,70%,nt,nt,nt
CCc1cc(=O)n2c([nH]c3ccccc32)c1C#N,7%,-5%,0%,?,8%,?
Cc1cccc(C(=O)Nc2ccc(NC(=S)NC(=O)c3cccc(Cl)c3)cc2)c1,nt,nt,18µM*,nt,nt,nt
COc1cccc(N2C(=O)NC(=NC3CCCC3)C23CCN(Cc2ccc(F)cc2)C3)c1 (centres undefined),nt,nt,2%[6.33 µM],nt,nt,nt
Cc1cc(NC(=O)N2Cc3cccn3-c3ccccc32)ccc1Br,nt,nt,-15%,nt,nt,nt
Cc1ccc(C(=O)CC(SCC(=O)O)c2ccc([N+](=O)[O-])cc2)cc1 (centres undefined),3%,-25%,?,4,-7%,10µM*
C=CCn1c(Sc2ncc([N+](=O)[O-])s2)n[nH]c1=O,-7%,-7%,?,-9,-1%,10µM*
Cc1sc(C(C2C(=O)CC(C)(C)CC2=O)C2C(=O)CC(C)(C)CC2=O)cc1[N+](=O)[O-],-7%,-2%,?,?,-20%,16µM*
CCN(CC)C(CNC(=O)c1cn(C)c2ccccc12)c1ccccc1 (centres undefined),nt,nt,9%,nt,nt,nt
Cc1ccc(C(=O)Nc2ccc3c(c2)nc(CSc2nccc(C)n2)n3C)cc1,nt,nt,0%,nt,nt,nt
Cc1cccc(NC(=O)CCC2CCCC2)c1C,nt,nt,3%,nt,nt,nt
Cc1oc2cc3oc(=O)c(CC(=O)NCC(=O)N[C@@H](C(=O)O)c4ccccc4)c(C)c3cc2c1C,-10%,-5%,-8%,7,13%,?
